Here are results for 52 compounds from PubChem BioAssay AID1487 (National Center for Advancing Translational Sciences (NCATS), 2009).

The structures appear in SMILES notation. Out of some 200,000 compounds screened, about 25 (0.01%) were called active. Not shown: some 23% with an inconclusive outcome. The full list was thinned out, with actives kept by preference. A number with no mark means an inactive call. Calls come from the whole dose curve; as a rule, active = well fitted inhibition curve with a large enough effect in the signal ratio, with a control signal flat (not every such curve was filed as active); inconclusive = small, poorly fitted or top-dose-only effect, or effect the other way, or a change in a side signal; inactive = flat fitted curve, though single readings scatter; the % refers to the signal ratio.
% is set by controls: 0 for no effect and ±100 for the full control effect; potency is the fitted concentration of half-maximal effect.

The experiment is described as follows: qHTS Assay for Modulators of Lamin A Splicing. The following applies: HeLa LMNA splicing GFP/RFP minigene ratio, 48 h; series mostly up to 46 µM; ratio change, negative = inhibition: at the top concentration. The source says: NCGC Assay Overview: Hutchinson-Gilford Progeria Syndrome (HGPS) is a pediatric premature aging disease caused by a spontaneous mutation in the lamin A/C (LMNA) gene. The mutation activates a cryptic splice site in the LMNA pre-mRNA which results in production of a pre-lamin A protein that cannot be processed properly. The mutant protein accumulates in the nucleus and negatively affects numerous cellular functions. Correction of the splicing defect in HGPS patient cells using a targeted oligonucleotide (exo11) leads to reversal of the cellular disease phenotypes. To identify small molecule modulators of aberrant LMNA splicing, a homogenous assay was constructed in HeLa cells that used a GFP containing minigene to report on correction of aberrant splicing in lamin A and a RFP (DsRed2) to report on cell viability, uniformity and nonspecific effects on the assay signal. This assay was adapted to laser-scanning microplate cytometry (Acumen, TTP Labtech) where miniaturization of the assay to a 1,536-well plate format was possible. References: Bowen, W. P.; Wylie, P. G. Application of Laser-Scanning Fluorescence Microplate Cytometry in High Content Screening. Assay Drug Dev Technol 2006;4:209-221. Scaffidi P, Misteli T. Reversal of the cellular phenotype in the premature aging disease Hutchinson-Gilford progeria syndrome. Nat.
NCGC Assay Protocol Summary: Reagents/Controls: Stable clones expressing DsRed2 and lamin A-EGFP were generated by Cell and Molecular Technologies in S3 HeLa cells. HeLa cells were prepared for the assay when they were 70-90% confluent. The cells were counted and resuspended in Opti-MEM I (no phenol red; Gibco), 2% FBS, 1% penicillin/ streptomycin (Gibco) at concentration of 120 cells/uL concentration. The suspension was passed through a Falcon basket filter with pore size 40um (Beckton Dickson). Control titrations: column […] 1536-well plate contained a sixteen point titration (1:2 dilutions) in duplicate of ancitabine (Sigma: A8598) beginning at 40 uM final concentration. Column 2 contained a sixteen point titration (1:2 dilutions) of cycloheximide beginning at 1.4 mM final concentration. Column 3 contained ancitabine at 40 uM and column 4 contained was the vehicle control (0.5% DMSO final concentration). Assay Steps: 5 uL of HeLa cells were plated in Aurora LoBase black clear bottom (cyclic-olefin polymer) 1536-well plates at a final density of 600 cells/well. Controls and library compounds were added with a 1536-well pin array using the Kalypsys pin-tool. The plates were then incubated for 48 hrs in a cell-culture incubator (37 °C; 5% CO2, 98% humidity). Following incubation the plates were read on the Acumen Explorer using the 488 nm laser. Data was collected on objects between 10 and 100 um in size. Cell objects were defined by a 15 um width x 10 um depth filter. The ratio of the total object intensity in PMT1 (500-530 nm emission; GFP) over PMT3 (575-640 nm emission; RFP) was calculated for analysis. Keywords: NIH Roadmap, MLSCN, MLI, MLSMR, qHTS, NCGC, lamin A, Progeria, RNA splicing.
Turning to `COc1cccc(NC(=S)N(Cc2ccc(C)cc2)Cc2ccccn2)c1`, the “ratio change, negative = inhibition” value is -5.44%.

Turning to `Cc1csc(CN(C)C(=O)CC2C(=O)NCCN2CC(C)(C)C)n1` (configuration not stated), the “ratio change, negative = inhibition” value was 12.3%. `COc1cccc(NC(=O)C(=O)NCC(c2ccc3c(c2)OCO3)N2CCN(C)CC2)c1` (configuration not stated): the “ratio change, negative = inhibition” value is 2.28%.

`C/C(CC(=O)Nc1ccc(C)cc1C)=N\NC(=O)C(C)C`: the “ratio change, negative = inhibition” value was 0.278%. As for `CNc1nc2c(C)cccn2c(=O)c1C=Nc1ccc(OC)cc1`, the “ratio change, negative = inhibition” value is -17.3%. Regarding `Cc1ccc(S(=O)(=O)NC(=O)N2CCCN(Cc3ccc(F)cc3)CC2)cc1`, the “ratio change, negative = inhibition” value is -2.61%. On the same count and under the same terms, under `Cc1ccc(S(=O)(=O)CC(=O)Nc2c(C)n(C)n(-c3ccccc3)c2=O)cc1` stands 8.54%; under `COc1cc(OC)cc(C(=O)NCCc2csc3nc(-c4ccccc4F)nn23)c1`, -12.9%; under `O=C(Nc1ccccc1F)C(c1ccccc1)N1Cc2ccccc2C1=O` (configuration not stated), 18.7%.

With `COc1ccc(NC(=O)c2ccccc2CC[N+](=O)[O-])cc1`, the “ratio change, negative = inhibition” value was -5.14%. On the same count and under the same terms, under `COc1ccc(Sc2nc(-c3ccccc3)ncc2OC)cc1` stands 15.7%; under `O=C(N/N=C\c1cc(Br)c(Br)o1)C1COc2ccccc2O1` (configuration not stated), -2.64%; under `Cc1onc(-c2ccccc2)c1C(=O)Nc1ccccc1C#N`, 9.17% [at 46.1 µM].

In the case of `CCOc1ccc(NC(=O)C(CC(C)C)N2Cc3ccccc3C2=O)cc1` (configuration not stated), the “ratio change, negative = inhibition” value is -8.38%. The same measure, in the same setting: under `Cn1c(N)c(C(=O)COC(=O)c2ccccc2NCc2ccco2)c(=O)n(C)c1=O` stands 9.32%. Take `CC1(C)CC(CNCCC(c2ccc(F)cc2)c2ccco2)CCO1` (configuration not stated): the “ratio change, negative = inhibition” value was -16.6%. With `O=C1CCC/C(=N\NC(=O)NC2CCCCC2)C1`, the “ratio change, negative = inhibition” value is -17.2%.

As for `Cc1ccccc1Nc1nc(N)nc(CSc2nnc3ccccn23)n1`, the “ratio change, negative = inhibition” value is 5.76%.

Regarding `Cc1cccc(Cn2c(CN3CCC(C(=O)NCc4ccccc4Cl)CC3)cc3ccccc32)c1`, the “ratio change, negative = inhibition” value was 0.813%. For the compound `Cc1ccc(SCC(=O)Nc2ccc3oc(-c4ccccc4F)nc3c2)cc1`, the “ratio change, negative = inhibition” value was 28.4%. As for `CC(=O)c1ccc(NC(=O)CSc2nc(-c3ccccc3F)nc3c2c(=O)n(C)c(=O)n3C)cc1`, the “ratio change, negative = inhibition” value is -9.49%.

For the compound `Cc1cccc(NC(=O)c2ccc3nc(C(C)C)oc3c2)c1C`, the “ratio change, negative = inhibition” value was 1.86%. As to `Cc1nnc(SCC(=O)NNC(=O)c2ccc(Cl)cc2)n1CC1CCCO1` (configuration not stated), the “ratio change, negative = inhibition” value is -6.72%. The same measure, in the same setting: then `Cc1cccc(N2CCN(C(=O)CCSCc3ccccc3F)CC2)c1C`, with -21.7%; and `Cc1ccccc1OCCSc1nc2ccc(NC(=O)c3ccco3)cc2s1`, with -7.54%. As for `O=C(NCCc1ccccc1)c1cnc2sc(N3CCCC3)nn2c1=O`, the “ratio change, negative = inhibition” value is 15.1%.

As for `COc1ccc(CNC(=O)COCc2cc(-c3cccs3)on2)cc1OC`, the “ratio change, negative = inhibition” value was 6.21%. With `Cc1cccc(Oc2c([N+](=O)[O-])c(=O)n(C)c3ccccc23)c1`, the “ratio change, negative = inhibition” value is 4.53%. As for `COc1c(C=O)c(CCN(C)C(=O)c2ccc(F)cc2)cc2c1OCO2`, the “ratio change, negative = inhibition” value was 23%. As for `COc1ccc(NS(=O)(=O)c2ccc(O)c(C(=O)OCC(=O)NC3CCCCC3)c2)cc1`, the “ratio change, negative = inhibition” value was -10.8%. Still for that read-out and setting: under `CCOc1ccc(-n2cnc3c(=O)[nH]c(N)nc32)cc1` stands 19.4%; under `COCCNC(=O)c1ccc(-n2c(SCc3cccnc3)nc3ccccc3c2=O)cc1`, 2.39%; under `O=C(COc1ccc(-c2ccccc2)cc1)NN=C1CCCC1`, -19.6%. `N#Cc1c(NC(=O)C2CC(Cl)=CCC2C(=O)O)sc2c1CCCCC2` (configuration not stated): the “ratio change, negative = inhibition” value was 0.744%. `CC12CN(NC(=O)c3ccc(Cl)cc3)C3(C#N)CC1CCC23C` (configuration not stated): the “ratio change, negative = inhibition” value is 15.3%. For `Cc1ccc(C)c(-n2nnnc2SCC(=O)c2c(N)n(C)c(=O)n(C)c2=O)c1`, the “ratio change, negative = inhibition” value was -17.5% [at 9.22 µM]. For `O=C(CN1CCSCC1)N/N=C/c1ccc(Cl)cc1`, the “ratio change, negative = inhibition” value is -10.4% [at 9.22 µM]. As for `CCOC(=O)c1c(-c2cccc(C)c2)csc1NC(=O)c1c(-c2ccccc2)noc1C`, the Potency was 0.631 µM (active). Consider `O=C(Nc1ccccc1C(=O)O)c1cc(S(=O)(=O)N2CCCCC2)cs1`, for which the “ratio change, negative = inhibition” value was 5.58%. Turning to `C=CCn1c(CNC(=O)c2ccco2)nnc1SCC(=O)c1ccc(OC)cc1`, the “ratio change, negative = inhibition” value is 17.7%. For the compound `CC(C)CCN(C(=O)Nc1ccc(Cl)c(Cl)c1)C(C)c1cccs1` (configuration not stated), the “ratio change, negative = inhibition” value is -17.5%. For the compound `Cc1ccc(/C([O-])=C(/C(=S)NCc2ccco2)[n+]2ccccc2)cc1[N+](=O)[O-]`, the “ratio change, negative = inhibition” value was 1.77%. With `CCc1ccc(C2C(C(=O)Nc3ccccc3)=C(C)Nc3c(C(=O)Nc4ccc(C)cc4)cnn32)cc1` (configuration not stated), the “ratio change, negative = inhibition” value is -11.7%. Take `CCOc1ccc(Nc2ncnc3scc(-c4ccc(OC)cc4)c23)cc1`: the “ratio change, negative = inhibition” value was -25.8%. Same read-out and setting: under `COc1cccc(CN(C)CC(=O)Nc2ccccc2C(=O)Nc2ccccc2)c1` stands -9.51%; under `COc1ccc(C(C)=O)cc1CSc1nc2nc(C)cc(C)n2n1`, 11.6%. Consider `COc1ccc(NC(=O)N2CCCn3nc(C)cc32)cc1OC`, for which the “ratio change, negative = inhibition” value was 6.06%. As for `CCCN(CCC)CCNC(=O)c1ccc2c(c1)NC(=O)C(CS(=O)(=O)Cc1cccc(Br)c1)N2` (configuration not stated), the “ratio change, negative = inhibition” value was -3.12%.

As to `COC(=O)CSc1ncnc2c1cnn2-c1ccc(C)cc1C`, the “ratio change, negative = inhibition” value was 0.727%. For the compound `CC(=O)c1cccc(-n2nnnc2SCC(=O)NNC(=O)C2CCCCC2)c1`, the ratio change, negative = inhibition was 7.45% [at 9.22 µM]. Still for that read-out and setting: then `Cc1cc(C)cc(OCC(=O)O/N=C(\N)Cc2ccc([N+](=O)[O-])cc2)c1`, with -7.35%; and `CC1CCC(NS(=O)(=O)c2ccc3c(c2)n(C)c(=O)c(=O)n3C)CC1` (configuration not stated), with 6.05% [at 46.1 µM].
